# Measured values published in PubChem BioAssay.
# Inconclusive results are not listed. Active and inactive are the calls of the source.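 Rule for the calls, unless noted: active = viability at or under a set limit in both replicates, limit being median viability minus 3 SD (cut at about 48% in these data, passing the limit was not always enough); inconclusive = at or under the limit in just one replicate; inactive = at or above the limit in both replicates.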
# Legend:
# [1] = viability gain of MRP-1-high H69AR cells under doxorubicin, pilot screen, MRP-1 activator project, CellTiter-Glo, duplicate (AID 807;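 active = viability increase at or above a cutoff of the median across tested compounds plus 3 SD, cut at about 8.5% in these data, passing the limit was not always enough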;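 note: compound pretreatment 18-22 h then 72 h combined with doxorubicin; 0% = doxorubicin alone and 100% = vehicle without doxorubicin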); conditions: H69AR viability with doxorubicin, CellTiter-Glo luminescence; at 10 µM; stronger effect = higher value
# [2] = growth suppression of beta-catenin knockout HCT116, pilot screen, human colon tumor cells (AID 823;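 active = cell viability at or below a set limit in both duplicate runs, the limit being the all-compound median minus 4 SD, cut at about 23% in these data, passing the limit was not always enough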;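 note: 0% = wells killed by 20 µM Hyamine and 100% = untreated DMSO cell wells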); conditions: CellTiter-Glo, 60 h, at 10 µM, stronger effect = lower value
# [3] = growth suppression of PTEN-deleted HCT116, pilot screen, cell-based, HCT116 clonal line, CellTiter-Glo (AID 824;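 active = viability at or below 27.92% in each of two runs, the all-compound median minus 4 SD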;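 note: 0% = 20 µM Hyamine control and 100% = vehicle cell control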); conditions: 60 h, at 10 µM, stronger effect = lower value
# [4] = inhibitors of the yeast RAM network, pilot screen, dse1pr::URA3 reporter, 5-FOA selection (AID 869;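 active = inhibition over a set limit, the all-compound mean plus 3 SD, in both replicate runs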;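 note: 0% = DMSO wells with no growth and 100% = 10 µM 1-NA-PP1 with full growth; RAM network block rescues cells from 5-FOA so hits raise OD615 growth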); conditions: S. cerevisiae dse1pr::URA3 5-FOA growth, OD615, 2 d; at 10 µM; stronger effect = higher value; strain carries analog-sensitive mutant Cbk1 kinase
# [5] = RAM signaling pathway blockade in yeast – S. cerevisiae, Pdr1DBD-CYC8 efflux-inhibited sensitized strain, primary screen (AID 1298;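 active = RAM network inhibition above 8.4% in each of two replicates, 3 SD over the compound average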;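 note: 0% = DMSO untreated cells without growth and 100% = 10 µM 1-NA-PP1 full growth; higher means more yeast growth rescued from 5-FOA killing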); conditions: S. cerevisiae cbk1-as DSE1-URA3 strain, 5-FOA growth OD615, 2 d; at 50 µM; stronger effect = higher value
# [6] = reducers of endogenous Her2 protein level, primary screen, SKBR3 breast tumor cells, AlphaScreen, ATP viability (AID 461;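 active = Her2 level under about 52% in both replicate screens, with viability over 70% of control, limit read from the data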;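 for Her2 level: lower value means less Her2 protein in the cells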;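 for viability: percent of carrier control wells set as 100% viability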); conditions: 18-24 h, measured here: SKBR3 viability, ATP luminescence, at 10 µM
# [7] = biological target: Receptor tyrosine-protein kinase erbB-2 (Homo sapiens) (UniProt P04626); test: as above; conditions: 18-24 h, at 10 µM, stronger effect = lower value
# [8] = SK-BR-3 cell growth inhibitors, pilot screen, 24 h, human (AID 572;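 active = viability at or below 10% of carrier control in both of two separate runs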;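 note: compound exposure lasted between 18 and 24 h rather than exactly 24 h; 100% = carrier-treated control wells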); conditions: SK-BR-3 viability, CellTiter-Glo luminescence, at 10 µM, stronger effect = lower value
# [9] = HUVEC growth inhibition – cell-based, human, primary screen (AID 575;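 active = viability at or below 30% in both replicate assays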;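 note: 100% = median of untreated cell wells with 0.1% DMSO on each plate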); conditions: HUVEC proliferation, CellTiter-Glo luminescence, 72 h; at 10 µM; stronger effect = lower value
# [10] = growth inhibitors of H69AR lung tumor, primary screen, human, duplicate replicates (AID 580); conditions: H69AR lung tumor cells viability, ATP luminescence, 72 h; at 10 µM; stronger effect = lower value;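 note: 100% = mean luminescence of untreated wells and 0% = no signal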
# [11] = reversal of MRP1-mediated doxorubicin resistance, pilot screen, H69AR cells, doxorubicin co-treatment (AID 601;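 active = viability loss from added drug above about 55%, and viability with drug at most 40%, in both replicates, limit read from the data, passing the limit was not always enough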); conditions: CellTiter-Glo, 72 h, at 10 µM; for differential viability (reversal): stronger effect = higher value
# [12] = H69AR cells + 2 uM doxorubicin, measured here: viability with 2 uM doxorubicin, stronger effect = lower value
# [13] = H69AR cells, compound alone cytotoxicity
# Receptor tyrosine-protein kinase erbB-2 (Homo sapiens), sequence (P04626 whole entry, looked up): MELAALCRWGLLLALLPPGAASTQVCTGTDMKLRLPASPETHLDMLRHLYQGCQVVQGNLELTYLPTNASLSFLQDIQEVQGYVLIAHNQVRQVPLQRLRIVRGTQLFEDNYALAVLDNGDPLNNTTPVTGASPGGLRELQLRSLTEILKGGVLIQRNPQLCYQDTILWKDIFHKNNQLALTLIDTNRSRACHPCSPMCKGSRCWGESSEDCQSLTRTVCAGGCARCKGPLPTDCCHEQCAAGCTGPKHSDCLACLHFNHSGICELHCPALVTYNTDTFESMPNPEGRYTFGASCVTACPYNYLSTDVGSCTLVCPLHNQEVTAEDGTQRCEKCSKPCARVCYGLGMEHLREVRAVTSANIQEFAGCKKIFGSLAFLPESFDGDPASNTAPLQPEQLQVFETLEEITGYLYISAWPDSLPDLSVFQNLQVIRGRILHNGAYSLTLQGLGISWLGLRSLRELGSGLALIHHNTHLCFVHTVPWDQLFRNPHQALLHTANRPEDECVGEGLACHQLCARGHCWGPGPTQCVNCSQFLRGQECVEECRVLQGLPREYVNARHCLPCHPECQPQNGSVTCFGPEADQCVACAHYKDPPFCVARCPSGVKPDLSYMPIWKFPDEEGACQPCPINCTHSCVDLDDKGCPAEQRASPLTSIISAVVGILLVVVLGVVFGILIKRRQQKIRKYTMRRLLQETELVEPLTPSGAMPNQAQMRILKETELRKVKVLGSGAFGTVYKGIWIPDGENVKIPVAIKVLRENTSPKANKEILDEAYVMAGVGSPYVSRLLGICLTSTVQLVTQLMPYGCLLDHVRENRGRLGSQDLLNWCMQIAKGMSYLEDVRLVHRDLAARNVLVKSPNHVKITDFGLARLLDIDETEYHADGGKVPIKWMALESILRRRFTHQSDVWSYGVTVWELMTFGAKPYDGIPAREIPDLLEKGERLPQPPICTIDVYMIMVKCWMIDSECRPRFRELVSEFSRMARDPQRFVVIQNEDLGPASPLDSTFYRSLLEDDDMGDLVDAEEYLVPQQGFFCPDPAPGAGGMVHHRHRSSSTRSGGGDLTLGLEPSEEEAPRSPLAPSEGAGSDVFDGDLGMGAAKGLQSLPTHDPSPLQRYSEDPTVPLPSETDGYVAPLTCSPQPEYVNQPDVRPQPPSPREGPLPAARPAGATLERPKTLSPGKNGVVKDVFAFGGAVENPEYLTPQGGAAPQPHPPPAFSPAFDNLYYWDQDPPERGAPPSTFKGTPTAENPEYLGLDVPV
Compound,viability increase [1],viability [2],viability [3],inhibition [4],RAM network inhibition [5],viability [6] [%],Her2 level [7],viability [8],viability [9],viability [10],differential viability (reversal) ([11]; H69AR cells + 2 uM doxorubicin),"viability [11, 12] [%]","viability [11, 13] [%]"
O=C1C(=C2CCCCC2)SC(=S)N1Cc1ccco1,-4.02% (inactive),80.2% (inactive),84.4% (inactive),0.825% (inactive),2.66% (inactive),,,,,,,,
Cc1nnc(NS(=O)(=O)c2ccc(N)cc2)s1,,,,,,93.5,126% (inactive),93.5% (inactive),105% (inactive),96.2% (inactive),-10.4% (inactive),107,96.2
COC(=O)[C@@H](N)Cc1ccc(O)cc1,,,,,,106,108% (inactive),106% (inactive),82.9% (inactive),109% (inactive),15.7% (inactive),93.8,109
O=C(O)c1cc(=O)c2c(OCC(O)COc3cccc4oc(C(=O)O)cc(=O)c34)cccc2o1,,,,,,102,102% (inactive),102% (inactive),121% (inactive),106% (inactive),14.7% (inactive),91.5,106
CN(C)[C@@H]1C(=O)C(C(N)=O)=C(O)[C@@]2(O)C(=O)C3=C(O)c4c(O)ccc(Cl)c4[C@@H](O)[C@H]3C[C@@H]12,,,,,,140,108% (inactive),140% (inactive),101% (inactive),84.2% (inactive),0.66% (inactive),83.6,84.2
CC(=O)[C@@]1(O)CC[C@H]2[C@@H]3CCC4=CC(=O)CC[C@]4(C)[C@H]3[C@@H](O)C[C@@]21C,,,,,,97,104% (inactive),97% (inactive),94.8% (inactive),99.5% (inactive),0.36% (inactive),99.2,99.5
C[C@]12CC[C@@H]3c4ccc(O)cc4CC[C@H]3[C@@H]1CC[C@@H]2OC(=O)CCC(=O)O,,,,,,118,111% (inactive),118% (inactive),99.3% (inactive),105% (inactive),0.94% (inactive),104,105
O=c1n(CCCN2CCN(c3cccc(Cl)c3)CC2)nc2ccccn12,,,,,,81,93% (inactive),81% (inactive),99.2% (inactive),87.3% (inactive),-7.03% (inactive),94.3,87.3
CCCCC1C(=O)N(c2ccccc2)N(c2ccccc2)C1=O,,,,,,99,90.5% (inactive),99% (inactive),99.1% (inactive),98.5% (inactive),7.41% (inactive),91.1,98.5
CC(=O)OCC(=O)[C@@]1(O)[C@H](C)C[C@H]2[C@@H]3CCC4=CC(=O)C=C[C@]4(C)[C@@]3(F)[C@@H](O)C[C@@]21C,,,,,,118,116% (inactive),118% (inactive),101% (inactive),93.5% (inactive),-15.8% (inactive),109,93.5
O=C(O)Cc1cc(I)c(Oc2ccc(O)c(I)c2)c(I)c1,,,,,,89,106% (inactive),89% (inactive),76% (inactive),96.3% (inactive),-4.12% (inactive),100,96.3
CC1(C)O[C@@H]2C[C@H]3[C@@H]4CCC5=CC(=O)C=C[C@]5(C)[C@@]4(F)[C@@H](O)C[C@]3(C)[C@]2(C(=O)CO)O1,,,,,,90.5,128% (inactive),90.5% (inactive),103% (inactive),92.8% (inactive),-10.5% (inactive),103,92.8
CCC1(c2ccccc2)C(=O)NCNC1=O,,,,,,96.5,102% (inactive),96.5% (inactive),116% (inactive),102% (inactive),16.5% (inactive),85.7,102
COc1ccc(/C=C(/C#N)c2cccnc2)cc1OC,,,,,,92,97.5% (inactive),92% (inactive),96.9% (inactive),103% (inactive),6.09% (inactive),96.7,103
CCS(=O)(=O)CCn1c([N+](=O)[O-])cnc1C,,,,,,89.5,122% (inactive),89.5% (inactive),105% (inactive),100% (inactive),9.26% (inactive),90.9,100
CC[N+](C)(CC)CCOC(=O)C(O)(c1ccccc1)C1CCCCC1 (centres undefined),,,,,,91.5,97.5% (inactive),91.5% (inactive),98.9% (inactive),110% (inactive),12.8% (inactive),97,110
Cc1onc(-c2ccccc2)c1C(=O)N[C@@H]1C(=O)N2[C@@H]1SC(C)(C)[C@@H]2C(=O)O,,,,,,108,100% (inactive),108% (inactive),91.1% (inactive),101% (inactive),0% (inactive),101,101

Compound,viability increase [1],viability [2],viability [3],inhibition [4],RAM network inhibition [5],viability [6] [%],Her2 level [7],viability [8],viability [9],viability [10],differential viability (reversal) ([11]; H69AR cells + 2 uM doxorubicin),"viability [11, 12] [%]","viability [11, 13] [%]"
N=c1c[n+](N2CCOCC2)[n-]o1,,,,,,114,100% (inactive),114% (inactive),97.7% (inactive),96.5% (inactive),-4.17% (inactive),101,96.5
NS(=O)(=O)c1cc2c(cc1C(F)(F)F)NC(Cc1ccccc1)NS2(=O)=O (centres undefined),,,,,,106,114% (inactive),106% (inactive),83.9% (inactive),88.9% (inactive),-5.48% (inactive),94.3,88.9
Nc1nc(F)nc2c1ncn2[C@@H]1O[C@H](CO)[C@@H](O)[C@@H]1O,,,,,,97,104% (inactive),97% (inactive),65.7% (inactive),103% (inactive),-2.94% (inactive),106,103
Cc1ccccc1C(OCCN(C)C)c1ccccc1 (centres undefined),,,,,,93,86% (inactive),93% (inactive),98.9% (inactive),91.3% (inactive),10.8% (inactive),80.5,91.3
CCCCCCCC(=O)OCC(=O)[C@@]1(O)CC[C@H]2[C@@H]3CCC4=CC(=O)CC[C@]4(C)[C@H]3[C@@H](O)C[C@@]21C,,,,,,120,102% (inactive),120% (inactive),97.6% (inactive),102% (inactive),-5.05% (inactive),107,102
CC(=O)NS(=O)(=O)c1ccc(N)cc1,,,,,,118,124% (inactive),118% (inactive),90% (inactive),102% (inactive),6.32% (inactive),95.4,102
CC(C)[N+](C)(CCOC(=O)C1c2ccccc2Oc2ccccc21)C(C)C,,,,,,108,93% (inactive),108% (inactive),100% (inactive),88.1% (inactive),2.38% (inactive),85.7,88.1
CCC(NC(C)C)C(O)c1ccc(O)c(O)c1 (centres undefined),,,,,,87.5,88% (inactive),87.5% (inactive),105% (inactive),85% (inactive),-6.46% (inactive),91.5,85
O=C(NCC1CCCCN1)c1cc(OCC(F)(F)F)ccc1OCC(F)(F)F (centres undefined),,,,,,86,101% (inactive),86% (inactive),91.8% (inactive),97.9% (inactive),-4.55% (inactive),102,97.9
CC(C)C[C@H](NC(=O)[C@@H]1O[C@H]1C(=O)O)C(=O)NCCCCN=C(N)N,,,,,,100,104% (inactive),100% (inactive),86% (inactive),100% (inactive),-2.29% (inactive),103,100
COc1ccc2cc([C@H](C)C(=O)O)ccc2c1,,,,,,93.5,107% (inactive),93.5% (inactive),111% (inactive),94.8% (inactive),11.8% (inactive),83,94.8
CC(=O)O[C@]1(C(C)=O)CC[C@H]2[C@@H]3C=C(C)C4=CC(=O)CC[C@]4(C)[C@H]3CC[C@@]21C,,,,,,97,88% (inactive),97% (inactive),113% (inactive),87.6% (inactive),23.2% (inactive),64.3,87.6
OCCOCCN1CCN(C(c2ccccc2)c2ccc(Cl)cc2)CC1 (centres undefined),,,,,,79,80% (inactive),79% (inactive),90.1% (inactive),98.3% (inactive),9.31% (inactive),89,98.3
CN1Cc2c(N)cccc2C(c2ccccc2)C1 (centres undefined),,,,,,81,102% (inactive),81% (inactive),106% (inactive),102% (inactive),5.5% (inactive),96.5,102
CN1CCC(=C2c3ccccc3CC(=O)c3sccc32)CC1,,,,,,96,87% (inactive),96% (inactive),76.4% (inactive),91.4% (inactive),11.8% (inactive),79.6,91.4
CC1(C)S[C@@H]2[C@H](NC(=O)Cc3ccccc3)C(=O)N2[C@H]1C(=O)O,,,,,,94.5,94.5% (inactive),94.5% (inactive),95.4% (inactive),109% (inactive),13.5% (inactive),95.6,109
CN1CCCN=C1COC(=O)C(O)(c1ccccc1)C1CCCCC1 (centres undefined),,,,,,95,79.5% (inactive),95% (inactive),95% (inactive),91.6% (inactive),3.15% (inactive),88.4,91.6
